Experimental data: the supplement of paper PMC9135407
Several values for one entry are separate records, joined by “and”; a condition that tells them apart may be missing. Identical values can stand only once. Counter-ions that a name gives are not always drawn. About 620 (11%) of roughly 5,800 compounds showed activity. What follows is part of a selection rich in actives, with near analogues and random picks from the rest. Unmarked numbers belong to inactive results.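 Rule for the calls: active = score above a cut-off or among the top three wells of a plate; in these data no inactive exceeds 0.85.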

System: primary human hepatic stellate cells (donor 1)
Experiment: scaled lipid accumulation score (0 = DMSO-like, 1 = nortriptyline-like); higher = stronger HSC inactivation (lipid re-accumulation), active = hit call of the paper
Conditions: 48 h
[1] = library stock concentration: 10 mM
[2] = library stock concentration: 3.33 mM
[3] = library stock concentration: 1 mM

CN1c2cc3c(cc2N=C(c2ccc(C(=O)O)cc2)c2ccccc21)C(C)(C)CCC3(C)C
scaled lipid accumulation score [1]: 0.08

CNCCC[C@]12CC[C@H](c3ccccc31)c1ccccc12 [Maprotiline HCl]
scaled lipid accumulation score (library stock concentration: 7.2 mM): 1.22 (active)

CNCCCC12CCC(c3ccccc31)c1ccccc12 [Maprotilline HCl]
scaled lipid accumulation score [1]: 1.35 (active)

CNCCCC12CCC(c3ccccc31)c1ccccc12 [Maprotiline HCl]
scaled lipid accumulation score [2]: 0.678

C=CCN1CCc2c(cc(O)c(O)c2Cl)C(c2ccccc2)C1 (centres undefined)
scaled lipid accumulation score [1]: 0.02

NCCNC(=O)c1ccc(Cl)cn1 [Lazabemide hydrochloride]
scaled lipid accumulation score [1]: ≤ -0.001

CCCCNC(=O)[C@@H]1Cc2ccccc2N1C(=O)[C@@H](N)CC [Butabindide oxalate]
scaled lipid accumulation score [1]: 0.016

CCCCCCCCCCCC=CC(C)(C)C=CCCCC(=O)O [7,7-Dimethyleicosadienoic acid]
scaled lipid accumulation score [3]: ≤ -0.02

Clc1ccc2c(c1)N=C(N1CCNCC1)c1ccccc1N2 [N-Desmethylclozapine] [listing 1 of 2 here]
scaled lipid accumulation score [1]: 0.668

CN1CCN(C2=Nc3cc(Cl)ccc3Nc3ccccc32)CC1 [Clozapine] [listing 1 of 4 here]
scaled lipid accumulation score [1]: 0.977 (active)

Clc1ccc2c(c1)N=C(N1CCNCC1)c1ccccc1N2 [N-Desmethylclozapine] [listing 2 of 2 here]
scaled lipid accumulation score [1]: 0.941 (active)

CN1CCN(C2=Nc3cc(Cl)ccc3Nc3ccccc32)CC1
scaled lipid accumulation score [1]: 0.854 (active)

CN1CCN(C2=Nc3cc(F)ccc3Cc3ccccc32)CC1 [Fluperlapine]
scaled lipid accumulation score [1]: 0.448

CN1CCN(C2=Nc3cc(Cl)ccc3Nc3ccccc32)CC1 [Clozapine] [listing 2 of 4 here]
scaled lipid accumulation score: 1 (active)

CC(NC(=O)C(O)c1cc(F)cc(F)c1)C(=O)NC1C(=O)N(C)c2ccccc2-c2ccccc21 (centres undefined)
scaled lipid accumulation score [2]: 0.011 | scaled lipid accumulation score [1]: 0.133

O=C(Nc1cccc2cccnc12)c1ccc(N2C(=O)C3C4C=CC(C4)C3C2=O)cc1 (stereo not drawn) [IWR-1-endo]
scaled lipid accumulation score [2]: ≤ 0 | scaled lipid accumulation score [1]: ≤ -0.001

CCCCC/C=C\C/C=C\C/C=C\C/C=C\CCCC(=O)OCc1ccsc1
scaled lipid accumulation score [3]: ≤ 0

C[C@]12CC[C@@H]3c4cc(O)c(O)cc4CC[C@H]3[C@@H]1CC[C@@H]2O [2-Hydroxyestradiol]
scaled lipid accumulation score [3]: ≤ 0

Nc1nccc(-c2ccc3noc(-c4ccc(Cl)cc4)c3c2)n1 [PIM 1 Inhibitor 2]
scaled lipid accumulation score [1]: ≤ 0

CCNc1nc2c(ncn2[C@H]2C[C@H](O)[C@@H](CO)O2)c(=O)[nH]1 [N2-Ethyl-2'-deoxyguanosine]
scaled lipid accumulation score [1]: ≤ 0

N.N.N.N.N.N.N.N.N.N.N.N.N.N.O.O.[Cl-].[Cl-].[Cl-].[Cl-].[Cl-].[Cl-].[Ru+4].[Ru+5].[Ru+5] [Ruthenium red]
scaled lipid accumulation score [1]: ≤ 0

CC(C)=CCC/C(C)=C/CC/C(C)=C/CC/C(C)=C/CC/C(C)=C/CC/C(C)=C/CC1=C(C)C(=O)c2ccccc2C1=O [Vitamin K2]
scaled lipid accumulation score: 0.008

CN1CCN(C2=Nc3cc(Cl)ccc3Nc3ccccc32)CC1 [Clozapine] [listing 3 of 4 here]
scaled lipid accumulation score [2]: 0.105 | scaled lipid accumulation score (library stock concentration: 6.1 mM): 0.429 and 0.648 | scaled lipid accumulation score [1]: 0.755 and 0.578 | scaled lipid accumulation score (library stock concentration: 15.3 mM): 0.769

Cc1cc2c(s1)Nc1ccccc1N=C2N1CCN(C)CC1
scaled lipid accumulation score (library stock concentration: 9.9 mM): 0.228

CN1CCN(C2=Nc3cc(Cl)ccc3Nc3ccccc32)CC1 [Clozapine] [listing 4 of 4 here]
scaled lipid accumulation score [1]: 0.967 (active)

Cc1cc2c(s1)Nc1ccccc1N=C2N1CCN(C)CC1 [Olanzapine]
scaled lipid accumulation score [2]: 0.171 | scaled lipid accumulation score (library stock concentration: 6.4 mM): 0.341 and ≤ 0 | scaled lipid accumulation score [1]: 0.232

O=C(O)CCC/C=C\C[C@@H]1[C@@H](CC[C@@H](O)CCc2cccc(C(F)(F)F)c2)[C@H](O)C[C@@H]1O
scaled lipid accumulation score [3]: ≤ 0

CCCCOc1cc(C(=O)NCCN(CC)CC)c2ccccc2n1 [Dibucaine hydrochloride]
scaled lipid accumulation score (library stock concentration: 5.3 mM): 0.662 | scaled lipid accumulation score [1]: ≤ 0

CCCCOc1cc(C(=O)NCCN(CC)CC)c2ccccc2n1 [Dibucaine HCl]
scaled lipid accumulation score [2]: 0.253

CCN(CC)CCNC(=O)c1cc(S(C)(=O)=O)ccc1OC [Tiapride hydrochloride]
scaled lipid accumulation score: 0.066 | scaled lipid accumulation score [1]: ≤ 0 and ≤ -0.027

CCCCOc1cc(C(=O)NCCN(CC)CC)c2ccccc2n1 [Dibucaine]
scaled lipid accumulation score: 0.284

CCCCOc1cc(C(=O)NCCN(CC)CC)c2ccccc2n1.Cl [Dibucaine HCl]
scaled lipid accumulation score [1]: 0.977 (active)

CS(=O)(=O)NC(=O)CCC/C=C\C[C@H]1C(=O)C[C@@H](O)[C@@H]1/C=C/[C@@H](O)COc1ccccc1 [Sulprostone]
scaled lipid accumulation score [3]: ≤ 0

O=C1NC(=O)C(c2cnc3ccccn23)=C1c1cn2c3c(cc(F)cc13)CN(C(=O)N1CCCCC1)CC2
scaled lipid accumulation score (library stock concentration: 80 uM): 0.956 (active) | scaled lipid accumulation score [1]: 0.857 (active)
